Results filed as inconclusive are left out. Entries that show only a call come without a potency. Unmarked numbers belong to inactive results. The source made the active and inactive calls. Calls come from the whole dose curve; as a rule, active = well fitted cell-killing curve with a large enough effect; inconclusive = small, poorly fitted or top-dose-only effect, or effect the other way; inactive = no such curve, though single readings can be large or run the other way.
Legend:
[1] = Viability qHTS for spleen associated tyrosine kinase inhibitor (SYKi) naive MV4-11 cells (AID 1963823); settings: MV4-11 AML viability, CellTiter-Glo luminescence, 72 h; series mostly up to 45 µM; note: nearly all actives have a fitted effect of over 40% in size
Procedure, shortened: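 SYKi-naive MV4-11 AML cells, 500 per well, were exposed to library compounds for 72 hr at 37 C, 5% CO2. Viability was then read by CellTiter-Glo luminescence after 10 min at room temperature.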

[2] = Viability qHTS for spleen associated tyrosine kinase inhibitor (SYKi) drug resistant MV4-11 cells (AID 1963824); settings: SYKi-resistant MV4-11 viability, CellTiter-Glo, 72 h; series mostly up to 45 µM; note: nearly all actives have a fitted effect of over 35% in size
Procedure, shortened: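 SYK inhibitor-resistant MV4-11 AML cells, 500 per well, added to predispensed compounds and incubated 72 hr at 37 C, 5% CO2. Viability measured by CellTiter-Glo luminescence after 10 min at room temperature.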
Potency is the fitted concentration of half-maximal effect.

Row | SMILES | Potency [1] | Potency [2] | viability (% of control) [1] | viability, % of control [2]
1 | O=S(=O)(c1ccc(Cl)cc1)N1CCN(c2ccnc3cc(Cl)ccc23)CC1 | 16.4 µM (active) | 16.4 µM (active) |  | 
2 | C=C[C@H]1[C@H](O[C@@H]2O[C@H](CO)[C@@H](O)[C@H](OC(=O)/C=C/c3ccc(O)c(OC)c3)[C@H]2O)OC=C2C(=O)OCC[C@]21O | inactive | inactive |  | 
3 | CC1(C)CC[C@]2(C(=O)O)CC[C@]3(C)C(=CCC4[C@@]5(C)CC[C@H](O[C@@H]6O[C@H](C(=O)O)[C@@H](O[C@@H]7OC[C@@H](O)[C@H](O)[C@H]7O)[C@H](O)[C@H]6O)C(C)(C)C5CC[C@]43C)C2C1O (stereo partly specified) | inactive | inactive |  | 
4 | CCC(C)C(=O)OC1CC(O)C23C4OCC5(C(O)CC2C1(C)C(O)O4)C3C(=O)CC1(C)C(c2ccoc2)CC2OC215 (stereo unspecified) | 0.893 µM (active) | 0.563 µM (active) |  | 
5 | COc1ccc(/C=C/C(=O)O[C@@H]2[C@@H](O)[C@H](C)O[C@@H](O[C@H]3[C@@H]4C=CO[C@@H](O[C@H]5O[C@@H](CO)[C@H](O)[C@@H](O)[C@@H]5O)[C@@H]4[C@@]4(CO)O[C@@H]34)[C@@H]2OC(C)=O)cc1 | inactive | inactive |  | 
6 | CC(=O)O[C@@]1(C)[C@@H]2CC(=C(C)C)C(=O)C[C@@]2(C)CC[C@H]1OC(=O)C1(C)OC1C (stereo partly specified) | inactive | inactive |  | 
7 | Cc1c(C(=O)NCCCO)cnn1-c1nc(-c2cccc(C(F)(F)F)c2)cs1 | 14.6 µM (active) | 14.6 µM (active) |  | 
8 | C[C@@H]1O[C@@H](OC2C(O[C@H]3[C@H](O[C@H]4CC[C@@]5(C)C(CC[C@]6(C)C5CC=C5C7CC(C)(C)CC(O)[C@]7(C)CC[C@]56C)C4(C)C)O[C@H](C(=O)O)[C@@H](O)[C@@H]3O)OC(CO)C(O)C2O)[C@H](O)[C@H](O)[C@H]1O (stereo partly specified) |  |  | 84.2% [at 9.25 µM] | 97.3% [at 9.25 µM]
